What was measured:
Assay type in all cases: functional
Plasmodium falciparum [1] = test: GSK_TCMDC: Inhibition of Plasmodium falciparum 3D7 in whole red blood cells, using parasite LDH activity as an index of growth. Test compounds present at 2uM
Plasmodium falciparum [2] = test: GSK_TCMDC: Inhibition of Plasmodium falciparum Dd2 in whole red blood cells, using parasite LDH activity as an index of growth. Test compounds present at 2uM
HepG2 = test: GSK_TCMDC: Percent inhibition of human HepG2 cell line. Test compounds present at 10uM.

Row | Compound | Inhibition (Plasmodium falciparum [1]) [%] | Inhibition (Plasmodium falciparum [2]) [%] | Inhibition (HepG2) [%]
1 | O=C(Nc1cccc(-c2nn3ccccc3c2-c2ccnc(Nc3ccc(Cc4ccncc4)cc3)n2)c1)c1c(F)cccc1F | 97 | 97 | 43
2 | O=C(Cc1ccc(Cl)cc1)Nc1cc(Cl)ccc1Cn1cnc(N2CCNCC2)cc1=O.O=C(O)C(F)(F)F | 97 | 2 | 9
3 | CCOP(=O)(OCC)c1ccc(OC)c(-c2ccc[nH]2)c1 | 95 | 10 | 0
4 | OC1CCC(Nc2ccc3ncc(-c4ccc(Cl)cc4)n3n2)CC1 (centres undefined) | 97 | 98 | 57
5 | CC(C)(c1ccccc1)c1ccc(O)c(CN2CCOCC2)c1 | 99 | 88 | 0
6 | CC1(C)N=C(N)N=C(N)N1c1ccc(Cl)c(Cl)c1.Cl | 95 | 56 | 67
7 | Cc1ccn2c(C(=O)N3CCN(c4cccc5c4nc(-c4ccoc4)n5Cc4ccccn4)CC3)c(C)nc2c1 | 98 | 99 | 2
8 | O=C(C=Cc1ccc(Cl)c(Cl)c1)NCCCCCN1CCCC(CCCNC(=O)C2CC2c2ccccc2)C1 (centres undefined) | 85 | 5 | 48
9 | CCOC(=O)c1cnc2c(C(F)(F)F)cccc2c1Nc1ccc(O)cc1 | 96 | 67 | 0
10 | Cl.O=C(C=Cc1cccs1)N(CCCn1ccnc1)c1nc2ccc(F)cc2s1 | 98 | 28 | 0
11 | Cc1ccc(C(=O)NC2C(=O)NC2c2ccccc2)c(C)c1 (centres undefined) | 90 | 0 | 7
12 | COc1ccc(-c2cnc3ccc(NCc4ccc(S(N)(=O)=O)cc4)nn23)cn1 | 98 | 98 | 16
13 | CN(CCCCCN1CCC(NC(=O)Nc2ccc(C(F)(F)F)cc2)C1)C(=O)/C=C/c1ccc(Cl)c(Cl)c1 (centres undefined) | 100 | 11 | 28
14 | Cc1cccc(C)c1N1CCN(C2CCC(NC(=O)/C=C/c3ccccc3)CC2)CC1 (centres undefined) | 83 | 34 | 38
15 | Cc1cccc2nc(-c3ccc(-c4ccc(C(=O)NCCN5CCCC5)cc4)s3)[nH]c12 | 100 | 13 | 20
16 | O=C(/C=C/c1ccc(-c2nc3cc(F)c(F)cc3[nH]2)cc1)NCc1ccc(Cl)c(Cl)c1 | 100 | 24 | 14
17 | OC(CNc1cccc(Cl)c1)Cn1c2ccc(Cl)cc2c2cc(Cl)ccc21 (centres undefined) | 95 | 33 | 8

Row | Compound | Inhibition (Plasmodium falciparum [1]) [%] | Inhibition (Plasmodium falciparum [2]) [%] | Inhibition (HepG2) [%]
18 | COC(=O)CCCOc1cc(Cc2cnc(N)nc2N)cc(OC)c1OC | 95 | 0 | 12
19 | FC(F)(F)c1ccc2[nH]c(-c3ccc(-c4cccc(CNCc5cnn(-c6ccccc6)n5)c4)s3)nc2c1.O=C(O)C(F)(F)F | 100 | 91 | 38
20 | N#CCSc1nnc(-c2ccccc2)c2ccccc12 | 84 | 73 | 5
21 | COC(=O)c1cccc(CNCc2ccc(-c3cccc(-c4nc5cccc(C)c5[nH]4)c3)cc2)c1.O=C(O)C(F)(F)F | 100 | 84 | 0
22 | COc1cccc(Nc2nc(C)cc(NC3CCCC3)n2)c1 | 100 | 79 | 41
23 | CCCN1CCN(CCCNc2c3ccccc3nc3ccccc23)CC1.Cl | 99 | 0 | 36
24 | CC1(C)NC(=N)N=C(NOCC=Cc2ccccc2)N1 | 98 | 2 | 35
25 | Br.CCC(ON1C(N)=NC(N)=NC1(C)C)c1ccc(Cl)cc1 (centres undefined) | 91 | 90 | 68
26 | CC(C)(C)SC1SC(SC(C)(C)C)C(OC(=O)c2ccccc2)C(OC(=O)c2ccccc2)C1OC(=O)c1ccccc1 (centres undefined) | 95 | 45 | 0
27 | CC[C@H](NC(=O)c1c(CC2CCN(CC(C)=O)CC2)c(-c2ccccc2)nc2ccccc12)c1ccccc1 | 97 | 96 | 7
28 | Cl.N=C1N=C(N)NCN1OCc1ccc(Cl)c(Cl)c1 | 95 | 4 | 14
29 | CC(C)N1CCN(c2ccc(OCCCCN3CCN(c4cccc(Cl)c4Cl)CC3)c(C(F)(F)F)c2)CC1.Cl | 100 | 28 | 64
30 | O=C(Nc1cc(C(F)(F)F)ccc1N1CCOCC1)C(Cl)(Cl)Cl | 100 | 100 | 0
31 | CCOC(=O)NC1=NC(=N)N(OCCCOc2cc(Cl)c(Cl)cc2Cl)C(C)(C)N1 | 97 | 94 | 63
32 | O=C(Nc1ccsc1)Nc1cccc(-c2cccc(-c3nc4cc(F)ccc4[nH]3)c2)c1 | 100 | 41 | 46
33 | CCn1c(-c2nonc2N)nc2c(-c3cccc(Cl)c3)ncc(OCCCNCc3cnc(C)nc3N)c21.O=C(O)C(F)(F)F | 93 | 48 | 21

— ChEMBL document CHEMBL1157539, “Thousands of chemical starting points for antimalarial lead identification” (Nature, 2010)
